Screens deposited in PubChem by National Center for Advancing Translational Sciences (NCATS).
JMJD2A Tudor – qHTS Assay for Inhibitors of JMJD2A-Tudor Domain. AlphaScreen JMJD2A-Tudor / H3K4me3 peptide binding. AID 504339, 2011. Lysine-specific demethylase 4A (Homo sapiens), O75164. hit rate 4.4% among 390,000. Potency, µM (series often up to 114 µM), inactives show top-dose activity change, negative = inhibition, usual class: inhibitors; further: on the % scale 0 is the no-effect control and ±100 the full control effect; nearly all actives have a fitted effect of over 50% in size
Target sequence (O75164 whole entry, looked up, the tested form may be a part): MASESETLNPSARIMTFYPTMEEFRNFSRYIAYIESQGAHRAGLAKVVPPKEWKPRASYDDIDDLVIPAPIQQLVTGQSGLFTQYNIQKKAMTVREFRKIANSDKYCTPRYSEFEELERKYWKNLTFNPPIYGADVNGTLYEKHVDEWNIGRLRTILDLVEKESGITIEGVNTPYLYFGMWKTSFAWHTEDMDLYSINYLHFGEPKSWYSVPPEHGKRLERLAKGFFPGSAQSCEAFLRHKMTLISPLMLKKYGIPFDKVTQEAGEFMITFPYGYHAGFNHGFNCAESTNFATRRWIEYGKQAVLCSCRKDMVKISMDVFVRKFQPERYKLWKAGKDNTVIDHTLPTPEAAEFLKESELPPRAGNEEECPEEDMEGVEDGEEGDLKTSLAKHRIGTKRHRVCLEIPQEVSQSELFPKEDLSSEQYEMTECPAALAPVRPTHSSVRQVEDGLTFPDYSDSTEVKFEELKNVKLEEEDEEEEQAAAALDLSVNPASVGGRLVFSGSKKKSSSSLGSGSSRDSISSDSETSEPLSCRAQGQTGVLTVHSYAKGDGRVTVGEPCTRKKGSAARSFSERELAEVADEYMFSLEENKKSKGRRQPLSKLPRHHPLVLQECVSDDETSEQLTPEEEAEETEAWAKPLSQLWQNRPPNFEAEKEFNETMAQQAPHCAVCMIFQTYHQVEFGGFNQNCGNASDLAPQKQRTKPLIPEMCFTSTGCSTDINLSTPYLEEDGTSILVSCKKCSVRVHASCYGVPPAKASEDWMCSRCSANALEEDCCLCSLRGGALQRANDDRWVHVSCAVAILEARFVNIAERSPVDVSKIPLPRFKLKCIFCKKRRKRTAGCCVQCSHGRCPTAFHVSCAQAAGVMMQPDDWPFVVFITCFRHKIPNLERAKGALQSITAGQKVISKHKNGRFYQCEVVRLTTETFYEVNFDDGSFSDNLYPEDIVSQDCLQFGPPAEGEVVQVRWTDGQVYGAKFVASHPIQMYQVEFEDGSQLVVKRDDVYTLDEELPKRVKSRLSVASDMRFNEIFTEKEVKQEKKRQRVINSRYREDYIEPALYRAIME
G9a block – qHTS Assay for Inhibitors of Histone Lysine Methyltransferase G9a; G9a H3K9 monomethylation, AlphaScreen, 2 h; Potency, µM (top dose mostly 102 µM), inactives show at the top dose activity, negative = inhibition, actives largely listed as inhibitors; hit rate 8.8% among 350,000; AID 504332, 2011; further: on the % scale 0 is the no-effect control and ±100 the full control effect; nearly all actives have a fitted effect of over 75% in size
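Quantitative HTS format: methyltransferase activity on a biotin-tagged H3K9 peptide is measured by AlphaScreen, using a rabbit anti-monomethyl-H3K9 antibody with streptavidin donor and anti-IgG acceptor beads. Final levels are 20 nM enzyme, 500 nM peptide, 20 uM SAM; 2 h RT.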
HP1b binding inh – HTS for Inhibitors of HP1-beta Chromodomain Interactions with Methylated Histone Tails | Chromobox protein homolog 1 (Homo sapiens), P83916 | AlphaScreen HP1-beta / biotin-H3K9me3 peptide binding | Potency, µM (top dose mostly 114 µM), for the others: top-dose activity change, negative = inhibition, actives largely listed as inhibitors | hit rate 0.56% among 390,000; further: nearly all actives have a fitted effect of over 70% in size
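HP1-beta protein (50 nM final) preincubated 30 min at room temperature with biotinylated H3(1-18)K9me3 peptide (50 nM) in PBS pH 7.4, 0.01% Tween-20, then compound added for 30 min. AlphaScreen streptavidin donor/nickel chelate acceptor beads (10 ug/mL final), 30 min dark, luminescence read.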
BAZ2B inh – qHTS Assay for Inhibitors of BAZ2B; Bromodomain adjacent to zinc finger domain protein 2B (Homo sapiens), Q9UIF8; AlphaScreen BAZ2B-H3K14Ac peptide displacement; Potency, µM (top dose mostly 114 µM), without a hit: at the highest dose activity change, negative = inhibition, most hits filed as inhibitors; hit rate 4.4% among 360,000; AID 504333, 2011; further: on the % scale 0 is the no-effect control and ±100 the full control effect; nearly all actives have a fitted effect of over 60% in size
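Compounds, titrated to a top concentration of 110 uM, were incubated 30 min at room temperature with preformed BAZ2B/acetyl-K14 H3 peptide complex (50 nM each). Proximity signal was measured by AlphaScreen after 20 min with beads.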
GLS inhibitor – qHTS for Inhibitors of Glutaminase (GLS) | hit rate 0.21% among 410,000 | AID 624170, 2012 | GLS enzymatic activity, qHTS titration | Potency, µM (top dose mostly 45.5 µM), without a hit: at the highest dose activity change, negative = inhibition, actives largely listed as inhibitors; further: on the % scale 0 is the no-effect control and ±100 the full control effect
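hKGA in 45 mM KH2PO4 (pH 8.2), 0.02% Tween-20 with compound, then 1mM L-Glutamine (stock as added) plus glutamate oxidase/HRP/Amplex red coupling mix. Fluorescence read initially and after 30 min at RT; signal change reflects glutamate formation.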
* hit, by the source's call; u = inconclusive; x = not tested or not shown; ! = a repeat was not active; [ ] = dose if it differs, or a comment. Shown are actives, neighbours in structure and some others; about 10% of the full set was active somewhere. The call rests on the fitted dose curve; in most records, active means well fitted curve in the direction sought with a large enough effect; inconclusive means small, poorly fitted or top-dose-only effect, or another doubt; inactive means no such curve, though single readings can be large; an effect the other way counts as inactive or inconclusive. Potency means the concentration at half of the fitted maximal effect.

SMILES	JMJD2A Tudor	G9a block	HP1b binding inh	BAZ2B inh	GLS inhibitor
CCCCC(=O)N/N=C/c1c(O)n(Cc2ccc(F)cc2)c(=O)[nH]c1=O	-30%	-12%	26%	u	-19%
Cc1ccc(CNC(=O)CCCn2c(=O)c3sccc3n(CC(=O)Nc3c(C)cccc3C)c2=O)cc1	-1%	-6%[59 µM]	37%	-24%	0%
C=CCN1C(=O)NC(=O)/C(=C/c2c(CCN(C)C(=O)c3ccccc3)cc3c(c2OC)OCO3)C1=O	-20%	u	41%	-37%	-2%
COc1ccc(OC(=O)N(C)C[C@H]2OCc3cnnn3CCCC(=O)N([C@H](C)CO)C[C@H]2C)cc1	x	x	x	x	0%
O=C(Oc1ccccc1)N1CCC2(CCCN(C(c3ccccc3)c3ccccc3)C2)CC1	x	-12%[12.7 µM]	x	x	x
Cc1cc(C(=O)OCC(=O)NC(=O)c2cccn2C)c2ccccc2n1	11%	u	13%	18%	-3%
CN(C)C1C(=O)C(C(N)=O)=C(O)C2(O)C(=O)C3=C(O)c4c(O)cccc4C(C)(O)C3C(O)C12 (centres undefined)	-12%	x	17%	2µM*	10%
Cc1ccccc1CN1CCN(c2ccc(Cl)cc2)CC1	4µM*	13µM*	-12%	u	-14%
CCOc1ccc(N2C(=O)NC(=O)/C(=C\c3ccc(N4CCCCC4)o3)C2=O)cc1	-14%	45µM*	-4%	-7%	-1%
CCOc1cc(/C=C2\C(=O)NC(=O)N(CCc3ccc(F)cc3)C2=O)ccc1O	-4%	40µM*	27%	-17%	-8%
C=CCN1C(=O)NC(=O)/C(=C/C=C/c2ccccc2)C1=O	-21%	8.9µM*	u	u	-13%
O=C(CN1CCOCC1)c1ccc2cc[nH]c2c1	-30%	32µM*	28%	4%	-7%
CN1CC=C(/C=C/c2ccc(-c3ccccc3)cc2)CC1	-22%	x	22%	-10%	-3%
CC(Nc1cc(C)cc(C)c1)=[N+](C)CCNS(=O)(=O)c1ccc(Cl)cc1	u	8.9µM*	18%	-12%	16%
COc1ccc(N/N=C/c2c(O)n(-c3cccc(C)c3)c(=O)[nH]c2=O)cc1	-30%	2.2µM*	4%	-14%	47%
CC(N)Cc1c[nH]c2ccc(OCc3cccs3)cc12 (centres undefined)	u	21%[59 µM]	-8%	x	-6%
CCOP(=O)(OCC)C(NC(=O)c1cccc(C)c1)C(Cl)(Cl)Cl (centres undefined)	-10%	x	34%	7%	-4%
CCCSc1cc(OC)c(CCN)cc1OC	x	x	x	x	-2%[99.4 µM]
O=C(O)C1CN(CP(=O)(O)O)CCN1 (centres undefined)	x	20%[59 µM]	x	x	x
C=CCn1c(O)c(/C=N/NC(=O)c2ccncc2)c(=O)[nH]c1=O	-23%	1%	42%	79µM*	4%
c1ccc(-c2ccc(CN3Cc4ccccc4-n4nncc4C3)cc2)cc1	x	x	x	x	3%
O=C(OC1CC2CCC(N2)C1C(=O)O)c1ccccc1 (centres undefined)	89µM*	x	16%	x	4%
COc1cccc(C(c2nnnn2C(C)(C)C)N2CCC3(CC2)C(=O)NCN3c2ccccc2)c1OC (centres undefined)	x	x	x	x	4%
C[N+]1(C)CCc2cc3c(cc2[C@H]1[C@@H]1OC(=O)c2c1ccc1c2OCO1)OCO3	25µM*!	22µM*!	50%	u	-3%
C=CCN1CCc2cccc3c2C1Cc1ccc(O)c(O)c1-3 (centres undefined)	x	0.35µM*	x	x	x
SMILES	JMJD2A Tudor	G9a block	HP1b binding inh	BAZ2B inh	GLS inhibitor
COC(=O)C1=C(c2cc3ccccc3o2)C[C@@H]2CC[C@H]1N2C(=O)NCCNC(C)=O	-4%	x	29%	x	8%
CC(C)(C)NC(=O)N1c2ccccc2Sc2ccccc21	-4%	7%	53%	3%	21%
C[N+]1=C2CCCCCN2C(O)(c2ccccc2)C1 (centres undefined)	45µM*	32µM*	11%	-2%	-7%
CCn1cc(C(=O)O)c(=O)c2ccc(C)nc21	-17%	8.9µM*!	6%	79µM*	8%
COC(=O)C1=C(c2ccc(Cl)c(C(F)(F)F)c2)C[C@@H]2CC[C@H]1N2C(=O)NCc1ccco1	u	5%[0.501 µM]	-1%	u	-1%
CCCCn1c(O)c(C(C)=NCCN2CCCCC2)c(=O)[nH]c1=O	-20%	28µM*	16%	-2%	19%
O=C1C(Cc2cnc[nH]2)NC(=S)N1c1ccccc1 (centres undefined)	u	50µM*	22%	-3%	6%
COC(=O)N1Cc2ccccc2-n2nncc2C1	x	x	x	x	-4%
COC(=O)C1=C(c2ccc3ccccc3c2)C[C@@H]2CC[C@H]1N2C(=O)NCc1ccco1	u	10%[0.501 µM]	-16%	50µM*	-6%
Cc1c(N=Nc2c(O)[nH]c(=O)[nH]c2=O)c(=O)n(-c2ccccc2)n1C	13µM*	u	67%	3.2µM*	44%
Cc1nn(Cc2ccccc2)c(Cl)c1C(=O)NC1CCCc2ccccc21 (centres undefined)	-16%	u	7%	0%	0%
Cc1cc(O)c2c(c1)C(=O)c1cc(O)cc(O)c1C2=O	45µM*	1.7µM*	u	x	-2%
Nc1c2c(nc3sc4c(c13)CCCC4)CCCCC2	79µM*	u	-33%	-8%	6%
CN1C[C@H](CO)C[C@@H]2c3cccc4[nH]cc(c34)C[C@H]21	-13%	3%	20%	0%	6%
Nc1c(C(=O)NC2CCCC2)c2nc3ccccc3nc2n1CC1CCCO1 (centres undefined)	107%	166%	232%	122%	2%
CCCCCCCSc1cc(OC)c(CCN(C)C)cc1OC	35µM*	u	u	25µM*	0%
CCOC(=O)c1cnc(SCc2ccc(Cl)c(Cl)c2)nc1N1CC1	34%	x	104%	x	-15%
COc1ccc(N2CCN(c3ncnc4c3nc3n4CCCCC3)CC2)cc1	u	11µM*	-13%	u	8%
O=P(/C(=N/O)N1CCCCC1)(N1CCOCC1)N1CCOCC1	2%	56µM*	24%	8%	9%
CCCC1=Nc2cc(C(=O)NCCCN(CC)CC)ccc2Sc2ccccc21	-30%	-27%[59 µM]	13%	-28%	-4%
C[C@]12CC[C@H]3[C@@H](CC[C@@]45O[C@@H]4C(=O)C(C#N)C[C@]35C)[C@@H]1CC[C@@H]2O (some centres undefined)	x	-21%[12.7 µM]	x	x	19%
CC(C)(C)n1nnnc1C(CCc1ccccc1)N1CCC2(CC1)C(=O)NCN2c1ccccc1 (centres undefined)	x	x	x	x	4%
